In PubChem BioAssay (NCATS):
Inconclusive results are not listed. A call without a number means that no potency is given here. Activity calls are given as the source filed them. The call rests on the fitted dose curve; in most records, active means well fitted curve in the direction sought with a large enough effect; inconclusive means small, poorly fitted or top-dose-only effect, or another doubt; inactive means no such curve, though single readings can be large; an effect the other way counts as inactive or inconclusive.

Columns and labels:
[1] = target: Aldehyde dehydrogenase, mitochondrial (Homo sapiens) (UniProt P05091); assay: qHTS for Inhibitors of the Aldehyde Dehydrogenase Family (ALDH2) Primary screen (AID 2061308); settings: ALDH2 enzyme inhibition qHTS, 1536-well; series mostly up to 56 µM; further: nearly all actives have a fitted effect of over 55% in size; further: potency means the concentration at half of the fitted maximal effect
[2] = target: Retinaldehyde dehydrogenase 3 (Homo sapiens) (UniProt P47895); assay: qHTS for Inhibitors of the Aldehyde Dehydrogenase Family (ALDH1A3) Primary screen (AID 2061315); settings: ALDH inhibition qHTS; series mostly up to 56 µM
[3] = target: Aldehyde dehydrogenase 1A1 (Homo sapiens) (UniProt P00352); assay: qHTS for Inhibitors of the Aldehyde Dehydrogenase Family (ALDH1A1) Confirmatory screens (AID 2061316); settings: ALDH inhibition qHTS; series mostly up to 47.3 µM; further: nearly all actives have a fitted effect of over 65% in size; further: potency means the concentration at half of the fitted maximal effect

SMILES	Potency [1]	Potency [2]	Potency [3]
Fc1cccc(CNc2ncnc3ccc(-c4ccoc4)cc23)c1	inactive	inactive	
Cc1cccc(Nc2nc(NCCO)nc(N3CCCC3)n2)c1	inactive	inactive	
O=C1Nc2cc(Cl)ccc2Nc2cscc21	14.1 µM (active)	inactive	7.12 µM (active)
CN1CCN(C(=O)c2ccc(-c3cnc4c(O)ccc(C(=O)O)c4c3)cc2)CC1	inactive	inactive	inactive
C[N+]1(CC2COC(c3ccccc3)(c3ccccc3)O2)CCCCC1 (centres undefined)	inactive	inactive	
Cc1noc(C)c1-c1ccc2ncnc(NCc3cccc(F)c3)c2c1	inactive	inactive	
CC(=O)NC(c1ccco1)c1cc(Br)c2cccnc2c1O (centres undefined)	inactive	inactive	
Cc1c(C(=O)OCC(C)(C)C)[nH]c2c1C(=O)CC(c1ccco1)C2 (centres undefined)	inactive	inactive	0.896 µM (active)
Cc1cccc(-n2cnc3cc(C(=O)N4CCC(c5ccccc5)CC4)ccc32)c1	inactive	inactive	
c1nc(NC[C@@H]2CCCO2)c2cc(-c3ccc4c(c3)OCO4)ccc2n1	inactive	inactive	20.1 µM (active)
Cn1nnnc1Sc1ncnc2scc(-c3ccc(C(=O)OC(C)(C)C)cc3)c12	inactive	inactive	
COc1ccc(NC(=O)c2[nH]c(C)c(C(C)=O)c2C)cc1S(=O)(=O)Nc1ccc(C#N)cc1	inactive	inactive	11.3 µM (active)
COC(=O)c1ccccc1-c1ccc(/C=c2\sc3nc4cc(Br)cnc4n3c2=O)o1	inactive	inactive	11.3 µM (active)
Cn1c2cc(CO)sc2c2cnn(Cc3ccccc3F)c(=O)c21	inactive	inactive	
